An excerpt weighted towards active compounds, which were near 2.2% of everything screened.
C8 TRAIL sens = caspase-8 TRAIL sensitization. NB7+C8 cells + TRAIL, ATPlite viability luminescence. 360,000 tested, 1% active. inhibition (viability loss, TRAIL sensitization), % at 10 µM;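 active means compounds causing at least 50% loss of cell viability in the single-dose screen, relative to plate controls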
KKLEB tox = CF airway cell cytotoxicity counter-screen; KKLEB CF airway cells viability, ATPlite luminescence, overnight; stronger effect = lower value; cells stimulated with P. aeruginosa culture filtrate; activity change (cytotoxicity), % at 5 µM; 360,000 tested, 0.36% active; AID 602141;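 active means corrected activity change at or below -50% at 5 µM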
HIF-2a block = blocks HIF-2a reporter activity | 786-0 RCC cells HIF-2a reporter, luciferase luminescence, overnight | inhibition, % at 18.8 µM | 360,000 tested, 0.72% active;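 active means inhibition of the luminescence signal of 40% or more relative to plate controls, in a single-dose primary screen at 18.75 µM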
iPSC survival up = increases survival of single human iPS cells; 360,000 tested, 0.044% active; hiPSC single-cell survival, ATPlite luminescence; 100% = ROCK inhibitor wells, 0% = DMSO; AID 602274; survival enhancement, % at 20 µM; in the data active means survival enhancement above about 18%;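 further: cells exposed to compounds for 16 hours before the ATP read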
CF NFkB block = blocks PAF-induced NF-kB reporter in cystic fibrosis cells; KKLEB NF-kB-GFP reporter, GFP fluorescence overnight; inhibition, % at 5 µM; 360,000 tested, 0.86% active;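 active means at least 50% inhibition at 5 µM, scaled per plate between neutral and stimulator controls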;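 further: PAF is a Pseudomonas aeruginosa culture filtrate used as stimulus; plate controls were PAF-stimulated DMSO wells for no effect and unstimulated DMSO wells for full effect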
PPC-1+TRAIL kill = kills PPC-1 cancer cells in the presence of TRAIL; PPC-1 cells + TRAIL, ATPLite viability luminescence; cell killing (% activity), % at 4 µM or 5 µM; 220,000 tested, 0.41% active; AID 1443;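 active means cell killing above 50% in the first pass at 4 µM, then a duplicate retest at 5 µM averaging 50% or more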;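 further: plate controls were cells with TRAIL plus DMSO for no effect and medium-only wells lacking cells for full effect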
CF NFkB conf = confirmation of cystic fibrosis induced NF-kB inhibitors | AID 602472 | 1,300 tested, 64% active | inhibition, % at 5 µM | KKLEB CF airway cells, PAF-induced NF-kB-GFP fluorescence, overnight | shares compounds with CF NFkB block; in the data active means inhibition above about 40%;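 further: stimulus PAF is a Pseudomonas aeruginosa filtrate and not platelet activating factor; plate controls were DMSO wells with stimulus for no effect and unstimulated DMSO wells for full effect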
Mdm2-MdmX confirm = Mdm2/MdmX (human) interaction inhibition, confirmed | SaOS-2 split-luciferase Mdm2/MdmX complementation, luminescence | shares compounds with HIF-2a block | 740 tested, 99% active | AID 504601 | inhibition, % at 8 µM;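 active means mean inhibition of the luminescence signal across two replicates at or above 26 percent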
HIF-2a conf = confirmation of HIF-2a inhibitors. shares compounds with HIF-2a block. 786-0 RCC cells, HIF-2a luciferase reporter luminescence, overnight. inhibition, % at 18.8 µM. 1,800 tested, 56% active;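 active means mean inhibition across four replicates of at least 40 percent at the single tested concentration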
HIF-1a cs = counter-screen for HIF-2a inhibitors: HIF-1a inhibition in MiaPaCa-2 cells. shares compounds with HIF-2a block. MiaPaCa-2 HIF-1a luciferase reporter, desferoxamine, overnight. AID 651589. 1,800 tested, 72% active. inhibition, % at 18.8 µM;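 active means mean inhibition of the reporter signal across four replicates at the single tested dose of 50% or more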
* = called active by the depositor.

What do the screens show for `Cc1nc2sc(C(N)=O)c(N)c2c2c1CCCC2`?
C8 TRAIL sens: 14.1; KKLEB tox: 7.3; HIF-2a block: 9.8; iPSC survival up: -0.2; CF NFkB block: 70.0*; PPC-1+TRAIL kill: 16.6; CF NFkB conf: 98.0*; Mdm2-MdmX confirm: 92.5*

Results for Cc1ccccc1CN1CCN(CC2CC2)CC1CCO (configuration not stated) ?
C8 TRAIL sens: -4.2; KKLEB tox: 3.2; HIF-2a block: 19.4; iPSC survival up: 0.1; CF NFkB block: 9.3

What do the screens show for `COC(=O)C1(CC2CC(c3ccccc3)=NO2)CCN(C(=O)OC(C)(C)C)CC1` (configuration not stated)?
C8 TRAIL sens: -1.8; KKLEB tox: 8.5; HIF-2a block: -9.3; iPSC survival up: -1.8; CF NFkB block: -16.2

Results for CCCNC(=O)COC(=O)c1ccccc1C(=O)c1ccc(Cl)c([N+](=O)[O-])c1 ?
C8 TRAIL sens: -9.2; KKLEB tox: -31.4; HIF-2a block: 83.5*; iPSC survival up: 19.8*; CF NFkB block: 101.1*; PPC-1+TRAIL kill: 7.3; CF NFkB conf: 109.4*; Mdm2-MdmX confirm: 103.0*; HIF-2a conf: 42.4*; HIF-1a cs: 104.5*

How did O=C(O)Cn1ncc2ccccc2c1=O do in these assays?
C8 TRAIL sens: -4.3; KKLEB tox: 3.0; HIF-2a block: 9.1; iPSC survival up: 0.9; CF NFkB block: -2.5; PPC-1+TRAIL kill: 18.5

What do the screens show for `CCOc1ccc(-n2c(C)c(C(C)=O)c3cc(OC(C)=O)ccc32)cc1`?
C8 TRAIL sens: -2.1; KKLEB tox: 2.0; HIF-2a block: 22.5; iPSC survival up: 0.7; CF NFkB block: 75.9*; CF NFkB conf: 86.9*; Mdm2-MdmX confirm: 89.2*

Results for COc1ccc2cc3c(N)nn(C(=O)Cc4ccccc4OC)c3nc2c1 ?
C8 TRAIL sens: 16.1; KKLEB tox: -10.3; HIF-2a block: 35.9*; iPSC survival up: -1.9; CF NFkB block: 54.5*; PPC-1+TRAIL kill: -13.0; CF NFkB conf: 67.9*; HIF-2a conf: 13.5; HIF-1a cs: 88.6*

How did CC(NC(=O)C1CCC(C(=O)NC(C)c2ccccc2)CC1)c1ccccc1 (configuration not stated) do in these assays?
C8 TRAIL sens: -0.6; KKLEB tox: -4.5; HIF-2a block: 4.2; iPSC survival up: -0.3; CF NFkB block: -6.5

Results for NS(=O)(=O)c1ccc(CCNC(=O)c2cc(S(=O)(=O)N3CCCCC3)ccc2Cl)cc1 ?
C8 TRAIL sens: 0.4; KKLEB tox: 9.2; HIF-2a block: 9.7; iPSC survival up: -0.6; CF NFkB block: 0.7

What do the screens show for `Cc1cc(N2CCC(C)CC2)nc(NCc2ccccc2)n1`?
C8 TRAIL sens: 12.8; KKLEB tox: -1.3; HIF-2a block: 24.5; iPSC survival up: -3.0; CF NFkB block: 4.9; PPC-1+TRAIL kill: 12.7

What do the screens show for `O=C(Cc1c(F)c(F)c(F)c(F)c1F)Nc1nc(-c2ccccc2)cs1`?
C8 TRAIL sens: 8.6; KKLEB tox: 11.0; HIF-2a block: -18.6; iPSC survival up: 0.5; CF NFkB block: -15.9

How did COC(=O)c1ccc2c(c1)C(C)(C)C(/C=C/c1ccccc1O)=[N+]2C do in these assays?
C8 TRAIL sens: 36.0; KKLEB tox: -38.7; HIF-2a block: 95.5*; iPSC survival up: 1.2; CF NFkB block: 64.0*; PPC-1+TRAIL kill: 11.0; CF NFkB conf: 96.6*; Mdm2-MdmX confirm: 103.5*; HIF-2a conf: 98.8*; HIF-1a cs: 105.0*

How did COc1ccc(-n2c(C)c(C(C)=O)c3cc(O)ccc32)cc1 do in these assays?
C8 TRAIL sens: -6.2; KKLEB tox: -6.5; HIF-2a block: 13.4; iPSC survival up: 4.8; CF NFkB block: 69.2*; PPC-1+TRAIL kill: -8.3; CF NFkB conf: 86.4*; Mdm2-MdmX confirm: 87.2*

How did CCOC(=O)/C=C/C(=O)Nc1ccccc1-c1ccccc1NC(=O)/C=C/C(=O)OCC do in these assays?
C8 TRAIL sens: -3.7; KKLEB tox: -3.8; HIF-2a block: 54.8*; iPSC survival up: 10.8; CF NFkB block: 56.3*; PPC-1+TRAIL kill: 15.3; CF NFkB conf: -33.9; HIF-2a conf: 14.2; HIF-1a cs: 44.9

Results for Nc1ncc([N+](=O)[O-])c(N2CCCCCC2)n1 ?
C8 TRAIL sens: -1.1; KKLEB tox: 2.3; HIF-2a block: 7.7; iPSC survival up: 0.3; CF NFkB block: 67.1*; CF NFkB conf: 91.3*; Mdm2-MdmX confirm: 84.2*

How did O=S(=O)(CC(CN1CCCC1)N1CCCC1)c1ccc2ccccc2c1 (configuration not stated) do in these assays?
C8 TRAIL sens: 9.9; KKLEB tox: -30.6; HIF-2a block: 22.0; iPSC survival up: -4.1; CF NFkB block: 62.3*; PPC-1+TRAIL kill: 26.2; CF NFkB conf: 85.7*; Mdm2-MdmX confirm: 103.2*

How did O=C(NN1C(=O)NC2(CCCCC2)C1=O)c1ccc(-c2ccc([N+](=O)[O-])cc2)o1 do in these assays?
C8 TRAIL sens: 8.7; KKLEB tox: -0.9; HIF-2a block: -12.0; iPSC survival up: -0.4; CF NFkB block: -11.4

Results for CC1=CC(C)(C)Nc2ccc(OC(=O)CCN3C(=O)c4ccccc4C3=O)cc21 ?
C8 TRAIL sens: 21.2; KKLEB tox: 5.2; HIF-2a block: 90.7*; iPSC survival up: -1.8; CF NFkB block: 71.0*; PPC-1+TRAIL kill: 5.4; CF NFkB conf: -23.9; HIF-2a conf: 88.7*; HIF-1a cs: 95.3*

What do the screens show for `CC1NC(=O)c2ccccc2-n2c1nc1ccc(F)cc1c2=O` (configuration not stated)?
C8 TRAIL sens: -8.5; KKLEB tox: 15.1; HIF-2a block: 1.4; iPSC survival up: -1.2; CF NFkB block: -22.1

What do the screens show for `CCOC(=O)CC(=O)CSc1n[nH]c(=O)[nH]c1=O`?
C8 TRAIL sens: 2.6; KKLEB tox: -7.0; HIF-2a block: 0.4; iPSC survival up: -0.4; CF NFkB block: 15.6; PPC-1+TRAIL kill: 5.7
